Hit rate of the full screen: of about 2,000 compounds, about 250 (12%) were called active. The list comes from a sample in which actives are over-represented; it also holds similar structures and randomly drawn compounds. A number with no mark means an inactive call. Cut-off read from the data, not from the text of the source: active = hERG blockade below about -20% or above about 20%; inactive = in between.

This test deals with Voltage-gated inwardly rectifying potassium channel KCNH2 (Homo sapiens) (UniProt Q12809). Put plainly: modulators of KCNH2 ion channel function, cellular (AID 376).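 Note: 0% = buffer alone and 100% = reference blocker.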 Conditions: hERG-expressing cells, channel activity single-concentration screen; concentration not given here.
Sequence of Voltage-gated inwardly rectifying potassium channel KCNH2 (Homo sapiens) (Q12809 whole entry, looked up): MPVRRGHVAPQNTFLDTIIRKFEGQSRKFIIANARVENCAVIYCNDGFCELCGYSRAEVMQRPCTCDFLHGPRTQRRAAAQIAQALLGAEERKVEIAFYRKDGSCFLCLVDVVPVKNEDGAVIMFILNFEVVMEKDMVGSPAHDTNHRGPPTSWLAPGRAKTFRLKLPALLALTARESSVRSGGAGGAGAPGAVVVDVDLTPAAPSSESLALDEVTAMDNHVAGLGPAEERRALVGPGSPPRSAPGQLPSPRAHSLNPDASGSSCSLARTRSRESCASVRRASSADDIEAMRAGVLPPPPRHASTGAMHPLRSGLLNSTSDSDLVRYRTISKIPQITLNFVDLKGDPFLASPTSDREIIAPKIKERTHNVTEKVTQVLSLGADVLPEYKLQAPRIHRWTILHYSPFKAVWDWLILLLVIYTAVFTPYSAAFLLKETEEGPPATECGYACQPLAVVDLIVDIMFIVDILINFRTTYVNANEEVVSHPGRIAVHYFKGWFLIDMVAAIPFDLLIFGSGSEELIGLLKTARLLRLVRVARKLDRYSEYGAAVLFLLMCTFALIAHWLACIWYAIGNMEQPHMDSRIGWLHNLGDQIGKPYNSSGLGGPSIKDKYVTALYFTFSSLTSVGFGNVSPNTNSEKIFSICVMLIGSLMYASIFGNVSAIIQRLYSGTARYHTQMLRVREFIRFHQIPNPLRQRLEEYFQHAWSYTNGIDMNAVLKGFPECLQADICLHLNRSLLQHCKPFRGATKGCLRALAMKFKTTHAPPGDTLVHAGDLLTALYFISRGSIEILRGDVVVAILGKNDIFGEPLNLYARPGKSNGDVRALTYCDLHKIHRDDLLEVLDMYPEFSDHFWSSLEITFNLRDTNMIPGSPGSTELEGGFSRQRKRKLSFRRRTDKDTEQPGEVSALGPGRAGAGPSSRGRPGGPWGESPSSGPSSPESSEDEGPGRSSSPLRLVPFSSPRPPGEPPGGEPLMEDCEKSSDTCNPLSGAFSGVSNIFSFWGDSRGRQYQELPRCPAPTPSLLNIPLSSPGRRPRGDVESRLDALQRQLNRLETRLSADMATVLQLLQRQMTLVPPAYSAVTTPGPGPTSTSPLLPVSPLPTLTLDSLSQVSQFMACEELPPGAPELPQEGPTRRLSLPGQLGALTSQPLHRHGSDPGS
Regarding `O=C1c2ccccc2-c2cc([N+](=O)[O-])c([N+](=O)[O-])cc21`, the hERG blockade is 77.8% (active). As for `N=C(N)C(N=Nc1ccccc1)C(=N)N` (stereo not drawn), the hERG blockade is 14.2%. Turning to `O=C1C(=O)c2ccccc2C(O)=C1C(C1=C(O)c2ccccc2C(=O)C1=O)c1ccc(Cl)cc1`, the hERG blockade was 17.5%. With `CN1CCc2ccccc2C1Cc1ccccc1NC(=O)c1sc2ccccc2c1Cl` (stereo not drawn) the figure was 23.1% (active); with `O=C(O)c1cccc(S(=O)(=O)NCCO)c1`, -15.6%.

On to `Cn1ccnc1CC(C)(O)c1ccccc1` (stereo not drawn), for which the hERG blockade is -2.58%.

Take `O=[N+]([O-])c1cc(Cl)cc2c1nc(NCCO)c1ccccc12`: the hERG blockade was 38% (active). As for `c1ccc(CCCNc2nnnc3ccccc23)cc1`, the figure is 3.75%. As for `CC(=O)Nc1ccccc1C=C1c2ccccc2-c2ccccc21`, the figure is -13.9%. Turning to `COc1ccc(Br)c2c1CC(C(=O)O)CC2` (stereo not drawn), the hERG blockade is -1.02%. With `CCCCNc1nc(SC)nc2nc[nH]c12` the figure was 6.48%; with `O=S(=O)(O)c1ccc2c(N=Nc3c(O)ccc4ccccc34)cccc2c1`, 49.9% (active). With `COc1ccc(NC(=S)Nc2ccccc2)cc1` the figure was 3.26%; with `C[N+](C)(C)c1nc(N)nc2c1ncn2C1OC(CO)C(O)C1O` (stereo not drawn), 13.1%; with `O=C(O)c1ccncc1.O=C(O)c1ccncc1.[Cl][Pt]([Cl])([Cl])[Cl]`, 16.7%. As for `CC(CCC(=O)O)C1CCC2(C)C3C(=O)CC4C(C)(C)C(O)CCC4(C)C3C(=O)CC12C` (stereo not drawn), the figure is 2.84%; as for `CC1CC(C)(C)CC(OCCN2CCCCC2)(c2ccccc2)C1` (stereo not drawn), 21.3% (active). `Nc1ncnc2c1ncn2CCCCC(=O)O`: the hERG blockade is -16.5%. As for `O=C1c2ccccc2-c2ccc(N(Cc3ccc(Br)cc3)Cc3ccc(Br)cc3)cc21`, the figure is 15.9%; as for `NC(=O)CS(=O)CC(N)C(=O)O` (stereo not drawn), 5.23%; as for `Nc1nc(N)c(CCCCc2ccccc2)c(N)n1`, 26.6% (active). As for `Cn1c(=O)c2c(nc(NN=Cc3ccccc3C(=O)O)n2C)n(C)c1=O`, the figure is -7%; as for `CC12CCC3c4ccc(O)cc4CCC3C1CC(=NO)C2O` (stereo not drawn), -10.7%. For `CC12CCC(=O)C=C1CCC1C2C(O)CC2(C)C1CCC2(O)C(=O)CO` (stereo not drawn), the hERG blockade was 14.3%. As for `O=C(O)c1cc(C(=O)C(=O)c2cc(C(=O)O)c(O)c3ccccc23)c2ccccc2c1O`, the figure is 18.7%; as for `N=C(CC(=O)Nc1ccccn1)c1ccccc1`, -21.8% (active). As for `CC1CCCC(CC(=O)O)(CC(=O)O)C1` (stereo not drawn), the figure is -3.65%. With `O=[N+]([O-])c1cc(Cc2cc([N+](=O)[O-])c3cccnc3c2O)c(O)c2ncccc12` the figure was -5.37%; with `CC(CCC(=O)O)C(=O)O` (stereo not drawn), 2.86%; with `O=[N+]([O-])c1ccc2c(c1)S(=O)c1ccccc1-2` (stereo not drawn), 13.4%. Regarding `Cc1cc(=Nc2ccc3c(c2)c(N)cc(C)[n+]3C)nc(N)n1C`, the hERG blockade was 30.2% (active). As for `NC(CSC(=O)c1ccccc1)C(=O)O` (stereo not drawn), the figure is 8.51%; as for `CC(=O)CC(=O)Nc1ccc2ccccc2c1`, 2.34%; as for `O=C(O)Cc1c[nH]c2ccc(F)cc12`, -3.11%. As for `NC1(C(=O)O)CCCC1C(=O)O` (stereo not drawn), the figure is -13.4%. Consider `c1ccc(NCCSc2nc3ccccc3s2)cc1`, for which the hERG blockade is -0.231%.

Take `CS(=O)(=O)Nc1ccc(Nc2c3ccccc3nc3ccccc23)cc1`: the hERG blockade is 30.8% (active).

For `Cc1nc(CN2CCCCC2)c(O)c(=O)[nH]1`, the hERG blockade was -28.2% (active). As for `CC(=O)Nc1ccc(S(=O)(=O)N=S(C)C)cc1`, the figure is 14.2%.

For `c1cncc(CSc2ncnc3nc[nH]c23)c1`, the hERG blockade was -11.9%.

Regarding `NC(N)=NC(N)=Nc1ccc(C(=O)O)cc1`, the hERG blockade is -11%.

On to `OCCN(CCO)c1ncnc2nc[nH]c12`, for which the hERG blockade is 9.05%. With `Cc1cccc2c1Oc1ccccc1C2NC(=O)c1ccc([N+](=O)[O-])cc1` (stereo not drawn) the figure was 32.2% (active); with `Nc1ccc(N=Nc2c(S(=O)(=O)O)cc3ccccc3c2S(=O)(=O)O)cc1`, 5.01%.

Take `OCC1OC(O)C(N=Cc2ccc3c(c2)OCO3)C(O)C1O` (stereo not drawn): the hERG blockade was -14.8%. As for `O=C(CC(C(=O)O)N1CCOCC1)c1ccccc1` (stereo not drawn), the figure is 7.79%. As for `CC(C)(SCc1ccccc1)C(N)C(=O)O` (stereo not drawn), the figure is 2.47%. With `O=C(O)c1ccc(NS(=O)(=O)Cc2ccccc2)cc1` the figure was 7.65%.

For `O=C(O)CCn1cnc2c(=S)nc[nH]c21`, the hERG blockade is -35.8% (active). With `CC[N+](C)(CC)CCN1C(=O)c2ccccc2S1(=O)=O` the figure was -0.137%; with `CN(C)CCCN1c2ccc(O)cc2Sc2ccc(Cl)cc21`, 62.7% (active). For `CCCS(=O)(=O)O`, the hERG blockade is -0.642%. As for `CCOP1(=O)OCC2OC(n3cnc4c(N)ncnc43)C(O)C2O1` (stereo not drawn), the hERG blockade is 5.38%. Take `NS(=O)(=O)c1ccc(N=Nc2ccc[nH]c2=O)cc1`: the hERG blockade is 16%.

As to `CC(C)CC(N)C(=O)O` (stereo not drawn), the hERG blockade was 6.02%. As for `CN1CCCC1c1cccnc1.O=C(O)c1ccccc1O.O=C([OH2+])c1ccccc1O.O=C([OH2+])c1ccccc1O.[Mn+2]` (stereo not drawn), the figure is 13.4%; as for `OCC(O)C(O)C(O)C(O)c1nc2ccc(Cl)cc2[nH]1` (stereo not drawn), 3.95%.

Consider `Cn1c(=O)c2[nH]c(CCNC(=O)c3ccccc3)nc2n(C)c1=O`, for which the hERG blockade is -14%.

With `CN(C)CCn1c(CO)nc2c1c(=O)n(C)c(=O)n2C`, the hERG blockade is -1.57%.

Consider `Cc1cc(=O)oc2cc(O)c(CN(C)CC(=O)O)cc12`, for which the hERG blockade is 0.517%. As for `O=S(=O)(c1cnccc1N1CCN(CCO)CC1)N1CCCC1`, the figure is -8.49%; as for `Cc1ccc(S(=O)(=O)NC(CO)C(=O)O)cc1` (stereo not drawn), 23.3% (active); as for `CN(C)CCCC1c2ccccc2Oc2ccc(C(F)(F)F)cc21` (stereo not drawn), 32.9% (active). Turning to `N=Nc1c(OC(=O)Nc2cccc(Cl)c2)[nH]c2ccccc12`, the hERG blockade is 1.43%.

As to `O=C1CC2OCC=C3CN4CCC5(C(=O)O)C(N1)C2C3CC45` (stereo not drawn), the hERG blockade is -10.2%. As for `O=C1C2C3C=CC(C2C(=O)N1CN1CCSCC1)C1C2C(=O)N(CN4CCSCC4)C(=O)C2C31` (stereo not drawn), the figure is 7.62%; as for `O=S(=O)(O)n1ccnc1` (tested in a mixture with another compound), -15.4%. With `O=C(O)CC[P+](c1ccccc1)(c1ccccc1)c1ccccc1` the figure was 19.1%; with `Cc1nc2sc3c(c2c(=O)[nH]1)CCCC3`, -7.98%. As for `CSC(CC(=O)O)C(=O)O` (stereo not drawn), the figure is -18%; as for `CC(C)(C)c1ccc(CN2CCN(C(c3ccccc3)c3ccc(Cl)cc3)CC2)cc1` (stereo not drawn), 23.1% (active). Consider `OC(CC1CCCCN1)c1ccc2c(c1)oc1ccccc12` (stereo not drawn), for which the hERG blockade was 4.42%.

Take `CCOC(=O)Nc1nc(-c2ccccc2)c(C)s1`: the hERG blockade was 18.9%. With `Cc1cc(C(C)(C)C)c(OCCCN2CCOCC2)c(C(C)(C)C)c1` the figure was 20.8% (active); with `O=C(O)c1nnsc1COCc1ccccc1`, 7.88%. As for `O=C(O)CCCN1CCCCC1`, the figure is -19.4%; as for `Cc1cc(-c2cc(C)c(O)c(C(C)(C)C)c2)cc(C(C)(C)C)c1O`, 0.0679%. With `Cc1cc2ccccc2c[n+]1CC(O)C[n+]1cc2ccccc2cc1C` the figure was 26.1% (active); with `Cc1cc(N)c2cc(NC(=O)Nc3ccc4nc(C)cc(N)c4c3)ccc2n1`, 1.21%; with `OCc1ccncc1.OCc1ccncc1.[Cl][Pt]([Cl])([Cl])[Cl]`, 1.38%. Regarding `c1ccc(B2OCC(C3OB(c4ccccc4)OC4COB(c5ccccc5)OC43)O2)cc1` (stereo not drawn), the hERG blockade is 2.69%. With `Cc1cc2c(=O)[nH]c(N)nc2nc1C` the figure was -6.54%; with `COc1cccc2c1C(=N)c1c(O)c3c(c(O)c1C2=O)CC(O)(C(C)=O)CC3OC1CC(N)C(O)C(C)O1` (stereo not drawn), 32.2% (active); with `CC1NCCC(CC(=O)O)C1CC(=O)O` (stereo not drawn), -10.6%. As for `CN(C)c1ncnc2c1ncn2CCn1cnc2c(N(C)C)ncnc21`, the figure is -12.5%; as for `CC(=N[O-])C(C)=N[O-].CC(=N[O-])C(C)=N[O-].CC(=N[O-])C(C)=N[O-].CC(=N[O-])C(C)=N[O-].[CH3-].[CH3-].[Co].[Co]`, 11.4%. As for `COC1C=COC2(C)Oc3c(C)c(O)c4c(O)c(c(CN(C)C)c(O)c4c3C2=O)NC(=O)C(C)=CC=CC(C)C(O)C(C)C(O)C(C)C(OC(C)=O)C1C` (stereo not drawn), the figure is 16.3%. Consider `N=C(N)SCC(=O)O`, for which the hERG blockade was 11%. With `COc1ccc2cc(C(=O)CCC(=O)O)ccc2c1` the figure was -0.161%; with `CN(Cc1cc(Br)cc(Br)c1O)Cc1c(O)ccc2ccccc12`, 16%; with `COc1ccc(-c2cc(C(O)C3CCCCN3)c3ccccc3n2)cc1` (stereo not drawn), 72.7% (active).

Take `CC12CCC(=O)C=C1CCC1C2C(O)CC2(C)C1CCC2(O)C(=O)COC(=O)C1CCCC1` (stereo not drawn): the hERG blockade was -2.63%. In the case of `O=C(O)c1cc(N=Cc2ccccc2O)cc(C(=O)O)c1`, the hERG blockade was -2.64%. With `NS(=O)(=O)c1ccc(N=Nc2ccc(O)c(C(=O)O)c2)cc1` the figure was -6.41%; with `O=C(O)C(Cc1cn[nH]n1)=NO`, 7.89%; with `Clc1nc(NCCc2ccccc2)c2ncn(-c3ccccc3)c2n1`, 34.7% (active). `O=C(O)CCc1ccc(-c2ccccc2)[nH]1`: the hERG blockade was -28.1% (active). Regarding `N#CCCSC(=S)C1CCCC1=N` (stereo not drawn), the hERG blockade is 14.7%. On to `CN(C)CCNc1nc2c(c(=O)n(C)c(=O)n2C)n1C`, for which the hERG blockade was 34% (active). As for `C=CCSc1nc2c(N)ncnc2n1C1OC(CO)C(O)C1O` (stereo not drawn), the figure is -7.69%; as for `O=C(O)c1c[nH]c2c(ccc3[nH]cc(C(=O)O)c(=O)c32)c1=O`, 22.9% (active); as for `N#CC(C#N)=NNc1ccc2cn[nH]c2c1`, -4.08%. As for `Cc1sc2ccccc2[n+]1CCC(=O)O`, the figure is -12.2%.

For the origin of these results see PubChem BioAssay AID376 (PDSP, 2006).
